ClpP mod: qHTS Assay for Activators of ClpP; AID 651965, 2013; purified B. subtilis ClpP, FRET peptide cleavage, 20 min; Potency, µM (titrated, usually from 57.5 µM), without a hit: at the top dose activity change, negative = active; ATP-dependent Clp protease proteolytic subunit (Bacillus subtilis (strain 168)), P80244; 1.9% of 340,000 active; active = well fitted falling curve with a large enough effect; inconclusive = small, poorly fitted or top-dose-only effect; inactive = no such curve, though single readings can be large or run the other way; also: the source files actives as falling curves though it sought activators and does not explain the sign; nearly all actives have a fitted effect of over 65% in size
Target sequence (P80244 whole entry, looked up): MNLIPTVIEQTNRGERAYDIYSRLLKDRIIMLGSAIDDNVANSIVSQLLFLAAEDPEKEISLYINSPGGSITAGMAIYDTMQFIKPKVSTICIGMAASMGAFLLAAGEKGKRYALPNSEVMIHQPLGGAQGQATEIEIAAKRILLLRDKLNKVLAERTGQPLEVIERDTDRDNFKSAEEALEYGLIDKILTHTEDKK
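ClpP 10 microg/mL final, pH 8 Tris/KCl buffer with BSA, glycerol, Tween-20; compound pinned in; FRET-FV substrate; RT 20 min; Ex320/Em430; ΔFRET vs ADEP 5.8 microM, DMSO, no enzyme.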
DT40 TDP1 no CPT: qHTS for Inhibitors of human tyrosyl-DNA phosphodiesterase 1 (TDP1): qHTS in cells in absence of CPT | DT40 Tdp1-/- hTDP1 cells, no CPT, ATP luminescence, 48 h | 15% of 420,000 active | Potency, µM (titrated, usually from 46.2 µM), for the others: top-dose activity change, negative = growth inhibition, usual class: inhibitors; also: % is scaled to controls: 0 for no effect and ±100 for the full control effect; nearly all actives have a fitted effect of over 55% in size
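Chicken DT40 Tdp1-/- cells complemented with human TDP1, screened without camptothecin (DMSO vehicle only), 400 cells/well. Compounds pin-transferred, cells incubated at 37 °C for at least 48 hr. Growth read as ATP-dependent luminescence (CellTiter-Glo, 30 min at RT).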
TDP1 block: blocks human tyrosyl-DNA phosphodiesterase 1; Q9NUW8; recombinant TDP1, AlphaScreen DNA substrate cleavage; Potency, µM (series often up to 130 µM), for inactives: at the highest dose activity change, negative = inhibition, usual class: inhibitors; 0.28% of 350,000 active; also: % is scaled to controls: 0 for no effect and ±100 for the full control effect; nearly all actives have a fitted effect of over 40% in size
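Enzyme-compound mixtures sat 15 min at room temperature, followed by a 5 min reaction with 15 nM final substrate and 10 min with AlphaScreen beads. Recombinant human Tdp1 was used at 1 nM final.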
DT40 TDP1 CPT: DT40-hTDP1 cell growth loss with CPT | Potency, µM (doses to about 46.2 µM), for the others: top-dose activity change, negative = growth inhibition, actives largely listed as inhibitors | AID 686979 | chicken DT40 Tdp1-/-;hTDP1 cells + 20 nM CPT, ATP luminescence, 48 h | 12% of 420,000 active; also: % is scaled to controls: 0 for no effect and ±100 for the full control effect; nearly all actives have a fitted effect of over 55% in size
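Chicken DT40 Tdp1-/- cells stably complemented with human TDP1 were seeded at 400 cells/well in medium containing 20 nM camptothecin, exposed to pin-transferred compounds, and grown at 37 °C for at least 48 hr. Viability was read as ATP luminescence.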
The depositor's hits bear a star; u = inconclusive; x = no result shown; ! = not active in a repeat; [ ] = dose if it differs, or a comment. An excerpt weighted towards active compounds, which were near 17% of everything screened. Unless noted, calls follow the shape of the dose curve; as a rule, active = well fitted curve in the direction sought with a large enough effect; inconclusive = small, poorly fitted or top-dose-only effect, or another doubt; inactive = no such curve, though single readings can be large; an effect the other way counts as inactive or inconclusive. Potency is read from the fitted curve at half-maximal effect.

SMILES	ClpP mod	DT40 TDP1 no CPT	TDP1 block	DT40 TDP1 CPT
Cc1ccc(S(=O)(=O)N2CCc3cc4c(cc3C2C)OCCCO4)cc1 (stereo not drawn)	-4.9%	u	-2.1%	18.4µM*
CCCCN(C(=O)c1ccccc1Cl)C(CC(C)C)c1nc2ccccc2[nH]1 (stereo not drawn)	-0.8%	u	x	20.6µM*
COc1ccccc1N(CC(=O)N1CCCCC1C)S(=O)(=O)c1ccc(Cl)cc1 (stereo not drawn)	-0.7%	u	x	u
O=C(NC(=S)NNC(=O)c1cnccn1)c1ccc(Cl)cc1	x	u	5.2%	8.2µM*
CC(C)n1c(-c2ccc(N(C)C)cc2)nc2ccccc21	5.5%	11.2µM*	5.3%	29.1µM*
CC1CCCC(NC(=O)c2cccc(S(=O)(=O)N3CCCCC3)c2)C1C (stereo not drawn)	-0.4%	u	2.9%	20.6µM*
CCCOc1ccc(-c2nn(-c3ccccc3)cc2/C=C2\SC(N)=NC2=O)cc1C	0.6%	u	-2.6%	16.4µM*
Cc1cccc(NCC(=O)N/N=C/c2cccc(Br)c2)c1	4.2%	u	5.7%	u
COCn1ccnc1C(=O)c1ccco1	-0.9%	-0.5%	x	-2.2%
O[C@H]1CN(CC2CCCCC2)[C@@H](c2ccc(Cl)cc2)C[C@@H]1n1cc(-c2ccc(F)cc2)nn1	-1.5%	20.6µM*	x	u
COC(=O)C/C=C\[C@@H](C)[C@@H](/C=N\OCC[C@H]1C=C[C@H](OC(C)=O)[C@@H](COC(C)=O)O1)NS(=O)(=O)c1ccc(C)cc1	x	x	1.6%[21 µM]	x
CCOC(=O)[C@]12CCCC=C1N(Cc1ccccc1)C(=O)[C@H](CC(=O)NCC1CCCCC1)C2	-0.8%	u	x	u
O=C(N[C@H](CO)[C@H](O)c1ccc([N+](=O)[O-])cc1)C(Cl)Cl	1.7%	10.6µM*	8.3%	7.5µM*!
O=C(Nc1cccc(Cl)c1)NC1CC2CCC1C2 (stereo not drawn)	-0.3%	-2.6%	x	u
NC(c1csc(Nc2ccc(C(=O)NCCCO)cn2)n1)C1CCCCC1 (stereo not drawn)	-22.2%	u	x	-44.3%
O=C(Nc1ccc(Nc2ccccc2)cc1)c1c(Cl)cccc1Cl	x	20.6µM*	x	u
CCc1cc(=O)[nH]c(SCc2nc(-c3ccccc3C)no2)n1	2.8%	u	8.1%	u
Cc1ccc(CNc2nc3cc(-c4ccccc4C)sc3c(=O)n2C)c(C)c1	-42.4%	u	x	u
O=C1c2ccccc2C(Nc2ccc3nc(-c4cccnc4)[nH]c3c2)N1Cc1ccco1 (stereo not drawn)	-19.9%	7.31µM*	5.3%	9.2µM*
O=C(c1cc2ncc(Br)cn2n1)N1CCOCC1	-0.5%	-6.5%	-2.0%	-2.5%
CCOC(=O)c1c(NC(=O)c2nn(CC)cc2Br)sc2c1CCCCC2	28.2µM*	u	-3.1%	18.4µM*
CC(C)NC(=O)c1cn(C2CCCN(C(=O)c3cc4ccccc4oc3=O)C2)nn1 (stereo not drawn)	x	-13.7%	x	23.4%[9.04 µM]
OCCn1c(-c2ccc(F)cc2)csc1=Nc1ccccc1	1.1%	20.6µM*	7.9%	u
O=C(NCc1cccc(Cl)c1)C1Cc2c(-c3ccc(Cl)cc3)ccnc2O1 (stereo not drawn)	-5.9%	u	x	u
N#C/C(=C\c1cc(Br)ccc1F)C(=O)NC1CC1	1.1%	u	1.5%	13µM*
SMILES	ClpP mod	DT40 TDP1 no CPT	TDP1 block	DT40 TDP1 CPT
Cc1cccc(NC(=O)CNC(=O)[C@H]2O[C@@H](n3ccc(=O)[nH]c3=O)[C@H](O)[C@@H]2O)c1C	0.6%	-19.1%	x	-4.1%
O=[N+]([O-])c1ccc(S(=O)(=O)NCc2nc3cccnc3n2Cc2ccccc2Cl)cc1	-1.5%	14.6µM*	13.2%	14.6µM*
O=C(Nc1nnc(-c2ccncc2)o1)c1ccc2ccccc2c1	-3.6%	7.31µM*	3.6%	8.2µM*
COc1ccc(Cl)cc1NC(=S)NC1CCCC1	-0.9%	-21.7%	x	-12.1%
Cc1cc(C)cc(OCc2cc(=O)n3c4c(sc3n2)CCCC4)c1	-2.5%	6.6%	3.8%	-0.7%
COc1ccc2nc(/N=C\N(C)C)sc2c1	2.4%	-1.7%	-3.1%	-13.2%
CC1(Oc2cccc(Cl)c2)CCN(Cc2ccc(OC(F)(F)F)cc2)C1 (stereo not drawn)	0.8%	-29.4%	x	-18.8%
COc1ccc(OC)c(NC(=O)Nc2cccc(OCc3cc(=O)n4cc(C)ccc4n3)c2)c1	-2.8%	18.4µM*	0.0%	8.2µM*
O=C1OCCN1C(=O)[C@H]1[C@H](c2ccc([N+](=O)[O-])cc2)C(c2ccc(F)cc2)=NN1c1ccccc1	0.2%	-24.2%	1.5%[56.1 µM]	u
CCOC(=O)c1sc(N=NC2=C(O)CC(C)(C)CC2=O)c(C(=O)OCC)c1C	-0.2%	14.6µM*	0.0%	u
CCCCc1nnc(SCc2cc(=O)c3cc(F)ccc3[nH]2)n1C	1.3%	u	-2.7%	u
COc1cccc(C(NC(C)=O)c2nc(-c3ccc(N(C)C)cc3)cs2)c1 (stereo not drawn)	-4.2%	u	x	u
N/C(=N\c1nc2c(c(=O)[nH]1)CCC2)Nc1cccc(Cl)c1	6.1%	25.9µM*	-3.1%	20.6µM*
CC1(C)CC(=NNC(=O)c2n[nH]c3c2CCC3)CC(C)(C)N1	-1.9%	21.8%	2.8%	u
CN(C)CCNC(=O)c1cccc(NS(=O)(=O)c2ccc(Cl)c(Cl)c2)c1	-1.5%	3.2%	2.7%	-23.6%
O=C(NCc1ccco1)c1cc(-c2cccs2)on1	-4.2%	14.1µM*	-1.9%	8.91µM*
CN1C(=O)C2(C(C#N)=C(N)N(c3cc(Cl)cc(Cl)c3)C3=C2C(=O)CC(C)(C)C3)c2ccccc21 (stereo not drawn)	-24.5%	u	1.0%	20.6µM*
Cc1ccc(-c2nnc(Nc3ccc(S(N)(=O)=O)cc3)c3ccccc23)cc1S(=O)(=O)N1CCOCC1	5.9%	u	-2.2%[12.3 µM]	16.4µM*
CCOc1ccc(/C=N/Nc2ccc(Cl)nn2)c(O)c1	x	0.581µM*	-1.0%	1.16µM*
O=C(NCc1ccccc1)c1ccc2c(c1)sc1nc(-c3ccc(F)cc3)cn12	-9.5%	-17.1%	-1.3%	-11.9%
O=C(c1ccccc1Br)N(Cc1ccccc1F)C1CCS(=O)(=O)C1 (stereo not drawn)	1.2%	u	8.6%	-27.8%
COc1ccc(C2CC(c3ccccc3)=NN2C(=O)c2cccs2)cc1 (stereo not drawn)	u	u	5.2%	23.1µM*
CCOC(=O)c1ccc(NC(=O)CSc2nc3c(c(=O)n2C)SC(C)C3)cc1 (stereo not drawn)	0.2%	25.9µM*	11.8%	18.4µM*
CCCCn1c(SCC(=O)Nc2ccccc2C(F)(F)F)nc2ccsc2c1=O	-0.1%	-24.4%	-2.8%	-17.1%
